Screening results from PubChem.
TMEM16A act – TMEM16A chloride channel activators or potentiators, primary screen, cell-based, HTS; Anoctamin-1 (Mus musculus), Q8BHY3; HEK293 TMEM16A/YFP-H148Q/I152L, iodide quench fluorescence; active compounds read low; B-score at 10 µM; hit rate 0.3% among 340,000;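 active means fluorescence-ratio B-score plate-corrected deviation score at least 3 library SD below zero, with starting fluorescence score within 5 deviations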;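 further: channel opened by trigger with iodide after compound preincubation; score built on the fluorescence ratio of max minus min over baseline; more negative score means more quench and so TMEM16A activation or potentiation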
Target sequence (Q8BHY3 whole entry, looked up): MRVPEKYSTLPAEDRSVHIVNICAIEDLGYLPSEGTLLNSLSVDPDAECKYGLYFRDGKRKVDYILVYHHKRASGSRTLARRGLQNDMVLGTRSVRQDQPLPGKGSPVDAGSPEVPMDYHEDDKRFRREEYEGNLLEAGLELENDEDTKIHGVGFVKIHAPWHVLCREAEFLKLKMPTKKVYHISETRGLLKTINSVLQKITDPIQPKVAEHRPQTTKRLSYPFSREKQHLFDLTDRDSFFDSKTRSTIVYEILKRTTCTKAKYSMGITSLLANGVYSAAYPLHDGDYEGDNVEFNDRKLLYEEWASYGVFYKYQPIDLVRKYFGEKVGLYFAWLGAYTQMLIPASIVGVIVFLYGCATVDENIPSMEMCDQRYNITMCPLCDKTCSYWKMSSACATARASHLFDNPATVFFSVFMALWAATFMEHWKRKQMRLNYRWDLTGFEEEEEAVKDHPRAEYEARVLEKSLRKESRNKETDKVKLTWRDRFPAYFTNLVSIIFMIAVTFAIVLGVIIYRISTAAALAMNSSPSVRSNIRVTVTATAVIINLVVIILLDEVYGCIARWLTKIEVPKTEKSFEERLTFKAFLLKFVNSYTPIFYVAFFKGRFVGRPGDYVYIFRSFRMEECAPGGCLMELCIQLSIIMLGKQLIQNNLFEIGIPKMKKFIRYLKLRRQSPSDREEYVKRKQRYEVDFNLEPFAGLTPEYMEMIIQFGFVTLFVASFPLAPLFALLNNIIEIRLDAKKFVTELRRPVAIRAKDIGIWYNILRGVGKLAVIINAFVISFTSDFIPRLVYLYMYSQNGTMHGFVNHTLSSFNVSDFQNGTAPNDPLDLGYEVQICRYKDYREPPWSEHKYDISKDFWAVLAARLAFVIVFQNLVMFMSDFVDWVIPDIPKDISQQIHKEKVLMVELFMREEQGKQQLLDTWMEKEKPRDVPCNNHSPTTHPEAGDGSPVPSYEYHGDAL
ANO1 block – TMEM16A chloride channel inhibitors, primary screen, cell-based, HTS. HEK293 TMEM16A/YFP iodide influx fluorescence, ionomycin. AID 588511, 2011. hit rate 1.2% among 310,000. Anoctamin-1 (Mus musculus), Q8BHY3. normalized B-score (activity score, 25-100; higher = stronger inhibition) at 10 µM;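 active means ratio plate-corrected score three or more library SD toward inhibition, starting fluorescence score within five deviations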;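 further: score derived from kinetic fluorescence span divided by baseline fluorescence per well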
Jurkat NFkB inh – inhibitors of induced NF-kB luciferase reporter, primary screen, TCR NF-kB activation inhibitor project, cell-based, luminescence, uHTS; Jurkat, PMA/ionomycin-induced NF-kB luciferase reporter; inhibition, % at 4 µM; AID 435003, 2010; hit rate 0.53% among 330,000; in the data active means inhibition above about 50%
aSyn UTR inh – MLPCN primary screen, SNCA 5' untranslated region. alpha-synuclein 5'UTR reporter, inhibitor activity. inhibition, % (tested at 7.5 µM). hit rate 0.82% among 300,000. AID 1813, 2009; in the data active means inhibition above about 60%; inconclusive means no clear call, values can overlap the other calls;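 further: H4 neuroglioblastoma cells stably carrying SNCA 5'UTR luciferase fusion; 0% = DMSO wells and 100% = positive control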
KLF5 inhibitor – KLF5 expression inhibitors, primary screen, DLD-1 cells, luminescence | DLD-1 KLF5 promoter-luciferase reporter | inhibition, % at 5 µM | hit rate 0.23% among 290,000 | AID 1700, 2009;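 active means inhibition above a per-plate limit of that plate's mean compound inhibition plus 3 SD, cut at about 60% in these data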;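 further: 0% = DMSO wells and 100% = LY294002 at 200 µM; higher means less KLF5 promoter-driven luciferase light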
697 NFkB inh – inhibitors of PMA/ionomycin-induced NF-kB reporter, 697 cells, primary screen, B-cell NF-kB inhibitor project, cell-based, luminescence, uHTS. 697 B-cell NF-kB luciferase reporter, 16 h. inhibition, % at 4 µM. hit rate 0.33% among 330,000; in the data active means inhibition above about 35%
Numbers without * were called inactive; i = inactive; ? = inconclusive; / = no result shown. In the library only some 2.5% were active in any assay of this set; here they are far more common.

SMILES	TMEM16A act	ANO1 block	Jurkat NFkB inh	aSyn UTR inh	KLF5 inhibitor	697 NFkB inh
COc1ccc(/C=C/C(=O)Nc2ccccc2C(=O)O)cc1	i	i	-53.4	83.1*	-41.0	-100.5
COc1ccc(OCCN2CCN(C(=O)c3ccc(OC)cc3)CC2)cc1	i	100*	13.6	9.8	4.2	-47.2
COC(=O)c1c(-c2ccc(C)cc2)csc1NC(=S)NC(=O)c1ccc(F)cc1	i	i	-5.6	6.0	9.3	-24.4
COc1ccc(O)c(C(=O)c2cc(C#N)c(=O)n(-c3ccc(Cl)cc3)c2)c1	-4.6*	i	1.0	-0.8	-0.6	-3.7
N/C(=N\OC(=O)c1cc(Cl)ccc1Cl)c1ccncc1	-10.4*	i	-30.1	-229.4	-27.3	-19.0
CCc1ccc2c(COC(=O)c3n[nH]c4ccccc34)cc(=O)oc2c1	i	100*	-43.0	-175.2	-16.9	-48.9
N#Cc1c(Cl)nsc1NC(=O)c1ccccc1	i	100*	-15.1	-65.6	6.9	-27.5
CN(Cc1ccccc1)C(=O)c1[nH]cnc1C(=O)NCc1ccccc1	-8.15*	/	3.5	/	/	18.8
CN(C)c1cccc(C(=O)Nc2cccc(F)c2)c1	i	i	-37.4	-175.2	-197.5	-26.6
COCCNC(=O)C(OC(=O)c1ccco1)c1ccc(OC)cc1 (stereo unspecified)	i	/	/	/	/	/
O=C(O)c1ccc(OCCCCCCOC2CCCCO2)cc1 (stereo unspecified)	i	i	21.4	15.1	-4.0	-3.1
CCN1CCN(Cc2ccc(NC(=O)c3cc(NC(=O)c4cncc(-c5cccs5)c4)cc(OC)c3)cc2C(F)(F)F)CC1	/	i	6.7	108.8*	-24.2	9.3
N/C(=N\OC(=O)COc1ccc(Cl)cc1Br)c1ccncc1	-39.1*	/	/	/	-202.6	/
COc1ccc(C(C)=O)cc1COC(=O)c1cc(C)oc1C	-11.2*	i	8.6	/	-18.9	5.2
Cc1cc(NC(=O)Cc2ccccc2)c2ccccc2n1	i	25*	28.8	5.3	-12.8	-28.0
COC(=O)[C@]1(C)N[C@H](CN(C)S(=O)(=O)c2ccc(OC(F)(F)F)cc2)[C@@H]2C(=O)N(C)C(=O)[C@@H]21	/	/	-7.3	/	/	-3.7
CCCCN(C(=O)c1ccc(S(=O)(=O)N(C)c2ccccc2)cc1)c1c(N)n(CCC)c(=O)[nH]c1=O	i	/	/	/	/	/
CCc1ccc(-n2cccc2/C=C2/C(=N)N3C(=NC2=O)SN=C3S(C)(=O)=O)cc1	i	100*	-1.6	0.7	-27.4	24.5
O=C(NC1CCCCC1)C(c1ccco1)N(C(=O)C(F)(F)F)C1CC1 (stereo unspecified)	-5.86*	i	14.1	9.7	-9.9	-1.6
S=C(NCc1ccco1)Nc1ccc(Cl)c(Cl)c1	i	25*	11.0	-50.6	3.3	-4.9
CC1=CC(C)(C)Nc2ccc(OS(=O)(=O)c3ccc(C)cc3)cc21	i	i	0.7	-4.1	-26.6	12.7
Cc1ccc(C)c(NC(=S)N=Nc2c(O)n(C)c3ccc(S(=O)(=O)N4CCOCC4)cc23)c1	i	i	13.8	77.8*	-17.3	2.4
Cc1c(C(=O)NCCCN2CCCCC2)oc2ccc3c(c12)C(O)CC1(CCCCC1)O3 (stereo unspecified)	i	i	-30.9	76.0*	-27.3	-24.0
CCOC(=O)C1(CCc2ccccc2)CCN(Cc2cc(OC)c(OC)cc2OC)CC1	i	i	28.7	4.3	-4.6	-12.7
COc1cccc(CC(=O)OCC(=O)N(C)CC(=O)Nc2ccccc2Cl)c1	i	/	8.5	/	/	5.0
SMILES	TMEM16A act	ANO1 block	Jurkat NFkB inh	aSyn UTR inh	KLF5 inhibitor	697 NFkB inh
O=C(Nc1ccc(Cl)c(Cl)c1)Nc1ccc(N2CCCC2)c(S(=O)(=O)Nc2ccccc2Cl)c1	i	i	7.4	95.2*	13.3	8.6
COc1cc(C(=O)N2CCN(c3ccccc3)CC2)c2ccccc2n1	i	/	/	/	/	/
O=C1c2ccccc2[C@@H]2C[C@@H](O)[C@H](Nc3cccc(Cl)n3)CCN12	i	/	/	/	/	14.8
O=C(NCC1CCCO1)C(=O)N/N=C/c1ccc(OCc2ccccc2Cl)cc1 (stereo unspecified)	i	i	-36.9	-106.3	/	1.6
Cc1nn(Cc2ccc(C(=O)NC(C)(C)C)o2)c(C)c1Br	i	25*	12.8	-31.9	-51.3	-52.5
Cc1nn(-c2ccccc2)c(C)c1/C=N/NC(=O)CSc1nnc(SCc2ccccc2Cl)s1	i	i	-18.8	-71.3	-22.9	-34.7
CCC(C)N(C(=O)Cn1cnc2c1c(=O)n(C)c(=O)n2C)C1CCS(=O)(=O)C1 (stereo unspecified)	i	i	2.8	-9.0	/	8.1
Cc1ccc(/C=N/NC(=O)Cc2ccc(Cl)cc2)c(O)c1	i	i	21.6	66.4*	-4.2	-27.4
COc1ccccc1NS(=O)(=O)c1cc(NC(=S)Nc2cc(C)cc(C)c2)ccc1Cl	-5.56*	i	4.9	-36.1	-8.3	14.4
Cc1ccnc(NC(=O)c2ccc(COc3ccc(Cl)cc3)o2)c1	-10*	i	-16.7	-29.2	-17.1	-19.1
COc1ccccc1OCC(=O)NNC(=O)Nc1ccccc1	i	i	-6.7	31.8	/	3.6
Cc1ccc(-n2[nH]c(C)c(/C=N/Nc3ccc([N+](=O)[O-])cc3[N+](=O)[O-])c2=O)cc1C	i	25*	8.1	8.3	4.4	-2.9
O=C(COc1ccc(F)cc1Cl)Nc1ccc(S(=O)(=O)Nc2nccs2)cc1	i	i	-8.7	-15.1	/	6.2
O=C(Nc1ccc(F)cc1)Nc1ccccc1NS(=O)(=O)c1cccs1	i	i	2.2	-0.1	-12.7	-10.3
CCOC(=O)c1cnc2c(OC)cccc2c1N1CCN(c2ccccn2)CC1	i	i	3.0	47.3	0.2	-23.4
COc1cccc(/C=N/Nc2nc(Nc3ccc([N+](=O)[O-])cc3)nc(N3CCCC3)n2)c1O	i	i	44.8	65.0*	-6.5	18.2
CSc1nc(C)cc(-c2cc(C(=O)Nc3ccccc3)on2)n1	/	i	1.2	15.1	/	12.3
C/C(=N\NC(=O)c1cc(C2CC2)nc2ccccc12)c1ccc(O)cc1O	i	i	25.9	73.7*	60.7	-19.3
COc1ccc(NC(=O)C2CCN(S(=O)(=O)c3ccc4c(c3)NC(=O)C(C)S4)CC2)cc1 (stereo unspecified)	i	i	-2.9	34.0	6.3	-16.2
CCOc1cccc(C(=O)Nc2ccc3oc(Cc4ccc(Cl)cc4)nc3c2)c1	i	100*	0.9	-14.1	-46.6	-31.8
